Measured values published in PubChem BioAssay AID1159580 (chemical genetic matrix, 2015).
Among all 5,500 compounds or so, about 2,000 (36%) were called active. Roughly 18% stayed inconclusive and do not appear here. Cut-off read from the data, not from the text of the source: active = normalized growth mostly below about 0.91 (no sharp cut-off); inconclusive = no clear call, values can overlap the other calls; inactive = mostly above about 0.92. The list shows a part of the results.

Assay: chemical genetic growth profiling, strain panel (AID 1159580);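 note: tested at 20 µM; growth read once vehicle control cultures reached saturation at 30 °C; 1 = growth at the plate median or of vehicle wells; lower values mean less growth of the strain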
Conditions: growth OD
[1] = S. cerevisiae deletion strains, locus YAL040C, strain CLN3, active compounds read low
[2] = S. cerevisiae deletion strains, locus YCL061C, strain MRC1 (second series), active compounds read low
[3] = S. cerevisiae deletion strains, locus YDR363W, strain ESC2, active compounds read low
[4] = S. cerevisiae deletion strains, locus YER002W, strain NOP16, active compounds read low
[5] = S. cerevisiae deletion strains, locus YGR078C, strain PAC10, active compounds read low
[6] = S. cerevisiae deletion strains, locus YJR075W, strain HOC1, active compounds read low
[7] = S. cerevisiae deletion strains, locus YMR307W, strain GAS1, active compounds read low
[8] = S. cerevisiae deletion strains, locus YNL128W, strain TEP1, active compounds read low
[9] = S. cerevisiae deletion strains, locus YNL153C, strain GIM3, active compounds read low
[10] = S. cerevisiae deletion strains, locus YNL175C, strain NOP13, active compounds read low
[11] = S. cerevisiae deletion strains, locus YNL197C, strain WHI3, active compounds read low
[12] = S. cerevisiae deletion strains, locus YNL224C, strain SQS1, active compounds read low
[13] = S. cerevisiae deletion strains, locus YOR083W, strain WHI5 (second series), active compounds read low
[14] = S. cerevisiae deletion strains, locus YPL241C, strain CIN2, active compounds read low
[15] = S. cerevisiae deletion strains, locus YMR263W, strain SAP30, active compounds read low

Measured: normalized growth

O=C(O)CNC(=O)C(CS)Cc1ccccc1 (stereo not given)
inactive: S. cerevisiae deletion strains, locus YAL013W, strain DEP1, active compounds read low 1.01 | [1] 1.05 | [2] 1 | [3] 1.01 | [4] 0.994 | [5] 1.01 | [6] 0.996 | [7] 1 | [8] 1.02 | [9] 1.07 | [10] 1.01 | [11] 0.967 | [12] 1 | S. cerevisiae deletion strains, locus YNL322C, strain KRE1, active compounds read low 0.995 | [13] 1.04 | S. cerevisiae deletion strains, locus YPL055C, strain LGE1, active compounds read low 1.01 | [14] 1.01

CC(=O)SC1CC2=CC(=O)CC[C@]2(C)C2CC[C@@]3(C)C(CC[C@@]34CCC(=O)O4)C12 (stereo not given in full)
inactive: [1] 0.996 | [2] 1 | S. cerevisiae deletion strains, locus YDR150W, strain NUM1, active compounds read low 1.01 | [3] 1 | [4] 0.982 | [5] 1.01 | S. cerevisiae deletion strains, locus YGR229C, strain SMI1, active compounds read low 1.01 | [6] 1.01 | [15] 0.99 | [7] 1.03 | [8] 0.986 | [10] 1.01 | [11] 0.999 | [12] 1 | [13] 1.01 | [14] 1.01

CC(=O)O[C@@H]1CC2C(C)(C)C(=O)[C@@H]3O[C@@H]3[C@]2(C)C2CC[C@]3(C)C(=CC(=O)O[C@H]3c3ccoc3)[C@@]21C (stereo not given in full)
inactive: S. cerevisiae deletion strains, locus YBR021W, strain FUR4, active compounds read low 0.995 | S. cerevisiae deletion strains, locus YBR229C, strain ROT2, active compounds read low 0.94 | S. cerevisiae deletion strains, locus YCL029C, strain bik1, active compounds read low 0.967 | S. cerevisiae deletion strains, locus YDL035C, strain GPR1, active compounds read low 0.958 | S. cerevisiae deletion strains, locus YDL074C, strain BRE1, active compounds read low 0.989 | S. cerevisiae deletion strains, locus YDL101C, strain DUN1, active compounds read low 0.994 | S. cerevisiae deletion strains, locus YDL134C, strain PPH21, active compounds read low 0.988 | S. cerevisiae deletion strains, locus YDL185W, strain tfp1, active compounds read low 0.964 | S. cerevisiae deletion strains, locus YDL192W, strain arf1, active compounds read low 0.976 | S. cerevisiae deletion strains, locus YDR101C, strain arx1, active compounds read low 0.975 | S. cerevisiae deletion strains, locus YDR162C, strain NBP2, active compounds read low 0.98 | S. cerevisiae deletion strains, locus YDR318W, strain mcm21, active compounds read low 0.995 | S. cerevisiae deletion strains, locus YDR388W, active compounds read low 0.999 | S. cerevisiae deletion strains, locus YDR502C, strain sam2, active compounds read low 1.01 | S. cerevisiae deletion strains, locus YEL061C, strain CIN8, active compounds read low 0.979 | S. cerevisiae deletion strains, locus YER110C, active compounds read low 0.975 | S. cerevisiae deletion strains, locus YER155C, strain BEM2, active compounds read low 0.998 | S. cerevisiae deletion strains, locus YER167W, strain BCK2, active compounds read low 0.981 | S. cerevisiae deletion strains, locus YGL078C, strain dbp3, active compounds read low 1.01 | S. cerevisiae deletion strains, locus YGL086W, strain mad1, active compounds read low 0.99 | S. cerevisiae deletion strains, locus YGL248W, strain PDE1, active compounds read low 1.01 | [5] 1.01 | S. cerevisiae deletion strains, locus YGR135W, strain pre9, active compounds read low 1.07 | S. cerevisiae deletion strains, locus YGR252W, strain gcn5, active compounds read low 0.997 | S. cerevisiae deletion strains, locus YHR030C, strain SLT2, active compounds read low 0.989 | S. cerevisiae deletion strains, locus YHR079C, strain IRE1 (second series), active compounds read low 0.985 | S. cerevisiae deletion strains, locus YHR094C, strain hxt1, active compounds read low 0.981 | S. cerevisiae deletion strains, locus YHR129C, strain ARP1, active compounds read low 0.988 | S. cerevisiae deletion strains, locus YHR200W, strain rpn10, active compounds read low 0.985 | S. cerevisiae deletion strains, locus YIL066C, strain RNR3, active compounds read low 0.948 | S. cerevisiae deletion strains, locus YIL073C, strain SPO22, active compounds read low 0.956 | S. cerevisiae deletion strains, locus YIL125W, strain kgd1, active compounds read low 0.987 | S. cerevisiae deletion strains, locus YIR030C, strain dcg1, active compounds read low 0.99 | S. cerevisiae deletion strains, locus YJL095W, strain BCK1, active compounds read low 1.04 | S. cerevisiae deletion strains, locus YJL134W, strain LCB3, active compounds read low 0.982 | S. cerevisiae deletion strains, locus YJL168C, strain set2, active compounds read low 0.996 | S. cerevisiae deletion strains, locus YJL187C, strain SWE1 (second series), active compounds read low 1.01 | S. cerevisiae deletion strains, locus YJR043C, strain POL32, active compounds read low 0.96 | [6] 1 | S. cerevisiae deletion strains, locus YKL009W, strain mrt4, active compounds read low 0.976 | S. cerevisiae deletion strains, locus YKL068W, active compounds read low 0.986 | S. cerevisiae deletion strains, locus YKL085W, strain MDH1 (second series), active compounds read low 0.996 | S. cerevisiae deletion strains, locus YKL085W, strain MDH1, active compounds read low 0.996 | S. cerevisiae deletion strains, locus YKR001C, strain vps1, active compounds read low 0.971 | S. cerevisiae deletion strains, locus YLR039C, strain RIC1, active compounds read low 0.99 | S. cerevisiae deletion strains, locus YLR058C, strain SHM2, active compounds read low 0.974 | S. cerevisiae deletion strains, locus YLR102C, strain apc9, active compounds read low 0.981 | S. cerevisiae deletion strains, locus YLR262C, strain YPT6, active compounds read low 0.963 | S. cerevisiae deletion strains, locus YLR268W, strain sec22, active compounds read low 0.948 | S. cerevisiae deletion strains, locus YLR330W, strain CHS5, active compounds read low 0.988 | S. cerevisiae deletion strains, locus YLR371W, strain rom2, active compounds read low 0.979 | S. cerevisiae deletion strains, locus YLR418C, strain cdc73, active compounds read low 0.993 | S. cerevisiae deletion strains, locus YML016C, strain PPZ1, active compounds read low 0.972 | S. cerevisiae deletion strains, locus YML032C, strain rad52, active compounds read low 0.962 | S. cerevisiae deletion strains, locus YML124C, strain tub3, active compounds read low 0.991 | S. cerevisiae deletion strains, locus YMR078C, strain ctf18, active compounds read low 0.993 | S. cerevisiae deletion strains, locus YMR223W, strain ubp8, active compounds read low 1 | [15] 1.01 | [7] 0.999 | S. cerevisiae deletion strains, locus YNL067W, strain RPL9B, active compounds read low 1.03 | [8] 0.948 | [9] 1.02 | S. cerevisiae deletion strains, locus YNL233W, strain BNI4, active compounds read low 1.03 | S. cerevisiae deletion strains, locus YNL250W, strain rad50, active compounds read low 1.01 | S. cerevisiae deletion strains, locus YNL271C, strain bni1, active compounds read low 0.999 | S. cerevisiae deletion strains, locus YNL298W, strain CLA4, active compounds read low 0.995 | S. cerevisiae deletion strains, locus YNL307C, strain MCK1, active compounds read low 0.987 | S. cerevisiae deletion strains, locus YNR052C, strain pop2, active compounds read low 1.04 | S. cerevisiae deletion strains, locus YOL012C, strain htz1 0.875 | S. cerevisiae deletion strains, locus YOL147C, strain pex11, active compounds read low 0.993 | S. cerevisiae deletion strains, locus YOR061W, strain CKA2, active compounds read low 0.936 | S. cerevisiae deletion strains, locus YOR069W, strain VPS5, active compounds read low 0.995 | S. cerevisiae deletion strains, locus YOR136W, strain idh2, active compounds read low 0.99 | S. cerevisiae deletion strains, locus YOR144C, strain elg1, active compounds read low 0.988 | S. cerevisiae deletion strains, locus YOR184W, strain ser1, active compounds read low 0.963 | S. cerevisiae deletion strains, locus YOR316C, strain cot1, active compounds read low 0.986 | S. cerevisiae deletion strains, locus YPR119W, strain clb2, active compounds read low 0.993 | S. cerevisiae deletion strains, locus YPR141C, strain kar3, active compounds read low 0.989 | S. cerevisiae deletion strains, locus YPR163C, strain tif3, active compounds read low 0.982 | S. cerevisiae deletion strains, locus YPR167C, strain met16, active compounds read low 0.999 | S. cerevisiae deletion strains, strain wtn01, active compounds read low 0.96 | S. cerevisiae strains, strain wild type, active compounds read low 0.973
